TCR act: activators of T cell receptors | primary human leukocytes, anti-CD3, IL-2 HTRF, 48 h | 330,000 tested, under 10 active | Potency, µM (titrated, usually from 9.22 µM), without a hit: top-dose activation of IL-2 secretion, most hits filed as activators | AID 504894; also: % of control where 0% means no effect
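Primary human leukocytes were stimulated with a-CD3 beads plus compounds for 48 hr without co-stimulation; secreted IL-2 was quantified by HTRF using a-IL-2-K (europium cryptate) and a-IL-2-d2, excited at 320nm with acceptor emission read at 665nm.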
KinaseGlo FLuc: counter-screen: inhibitors of Kinase-Glo firefly luciferase | Q27757 | 200,000 tested, 0.28% active | Potency, µM (highest dose often 38.3 µM), for the others: at the top dose activity change, negative = inhibition, usual class: inhibitors | Kinase-Glo luciferase, ATP luminescence, 8 min; also: potency is read from the fitted curve at half-maximal effect; % is scaled to controls: 0 for no effect and ±100 for the full control effect; nearly all actives have a fitted effect of over 60% in size
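Light output from Kinase-Glo luciferase with luciferin and 10 uM ATP in 50 mM imidazole pH 7.2, KCl, MgCl2, Tween 20, BSA; compound pin-delivered, 8-min ambient incubation, then luminescence read.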
CBFb RUNX1 block: blocks binding between human CBF-beta and RUNX1 | Q01196+Q13951 | AlphaScreen CBFb-His/RUNX1-biotin binding, biochemical | Potency, µM (doses to about 59.8 µM), without a hit: top-dose activity, negative = inhibition, usual class: inhibitors | 230,000 tested, under 10 active | AID 1477; also: % of control where 0% means no effect
Target sequence (Q01196 whole entry, looked up): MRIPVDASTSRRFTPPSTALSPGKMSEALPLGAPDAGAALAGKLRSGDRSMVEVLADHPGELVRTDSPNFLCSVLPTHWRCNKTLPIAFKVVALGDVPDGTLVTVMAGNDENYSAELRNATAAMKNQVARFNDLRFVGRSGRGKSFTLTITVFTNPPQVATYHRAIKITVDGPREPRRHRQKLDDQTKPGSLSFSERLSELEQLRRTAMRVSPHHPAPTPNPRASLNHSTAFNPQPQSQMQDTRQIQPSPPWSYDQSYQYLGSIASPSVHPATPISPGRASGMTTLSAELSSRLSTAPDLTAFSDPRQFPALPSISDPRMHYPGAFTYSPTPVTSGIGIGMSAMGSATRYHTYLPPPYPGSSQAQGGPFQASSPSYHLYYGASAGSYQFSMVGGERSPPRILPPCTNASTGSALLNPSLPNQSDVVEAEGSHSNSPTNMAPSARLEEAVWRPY
Target sequence (Q13951 whole entry, looked up): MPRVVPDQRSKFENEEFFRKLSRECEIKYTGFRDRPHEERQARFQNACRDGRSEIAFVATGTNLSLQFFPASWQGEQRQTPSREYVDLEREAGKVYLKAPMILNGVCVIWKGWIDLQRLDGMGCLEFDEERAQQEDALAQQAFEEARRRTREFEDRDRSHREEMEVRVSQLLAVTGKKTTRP
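Proteins preincubated together for 20 min at RT before compound addition; 15 min later, nickel and streptavidin beads were added and left 90 min prior to AlphaScreen measurement.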
TRPV1 PAM: potentiators of human vanilloid receptor 1 (TRPV1) | potentiation, % at 8.33 µM | TRPV1-expressing cells, Fluo-8 calcium influx, capsaicin EC20 potentiation | 320,000 tested, 0.02% active | AID 540277 | Q8NER1; in the data active = potentiation above about 80%; inconclusive = between about 30% and that limit; also: 0% is about no effect
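Fluo-8 calcium influx in TRPV1-expressing cells, kinetic read (ex 480/em 520 nm). Compound added and read 3 min for agonist activity, followed by capsaicin at EC20 final and 2 min further read for enhancement.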
MBNL1-CUG inh: blocks human MBNL1 binding to CUG repeat RNA | Q9NR56 | TR-FRET MBNL1-His/biotin-(CUG)12 binding, 665/545 ratio | Potency, µM (highest dose often 57.5 µM), for inactives: at the top dose activity change, negative = inhibition, hits mostly inhibitors | 280,000 tested, 0.036% active | AID 2675; active = well fitted inhibition curve with a large enough effect in the signal ratio, with a control signal flat, not every such curve was filed as active; inconclusive = small, poorly fitted or top-dose-only effect, or effect the other way, or a change in a side signal; inactive = no such curve, though single readings can be large or run the other way; the % refers to the signal ratio; also: potency is read from the fitted curve at half-maximal effect; % is scaled to controls: 0 for no effect and ±100 for the full control effect
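Ratiometric TR-FRET (665 over 545 nm, excitation 340 nm) tracks disruption of MBNL1-His/biotin-(CUG)12 complex after 60 min at room temperature, with compounds at 92 nM to 58 uM final.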
TRPV1 agonist: human TRPV1 agonism; Q8NER1; TRPV1-expressing cells, Fluo-8 calcium influx, agonist mode; activation, % at 8.33 µM; 320,000 tested, 0.19% active; AID 540275; in the data active = activation above about 80%; inconclusive = between about 30% and that limit; also: 0% is about no effect
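Cells expressing TRPV1 were dye-loaded with Fluo-8 and read kinetically: 10 s baseline, 3 min after compound (agonist portion), then 2 min after EC20 capsaicin (allosteric enhancer portion). Calcium-bound dye fluorescence at 480/520 nm.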
* hit, by the source's call; ? = inconclusive; · = not tested or not shown; [ ] = another dose, or the depositor's remark. Compounds with a hit are over-represented: about 0.35% of the library has one in this group of screens. Unless noted, calls follow the shape of the dose curve; as a rule, active = well fitted curve in the direction sought with a large enough effect; inconclusive = small, poorly fitted or top-dose-only effect, or another doubt; inactive = no such curve, though single readings can be large; an effect the other way counts as inactive or inconclusive.

SMILES | TCR act | KinaseGlo FLuc | CBFb RUNX1 block | TRPV1 PAM | MBNL1-CUG inh | TRPV1 agonist
CC(=O)N1CCN(c2nc(CC(C)C)c3c(c2C#N)CCC3)CC1 | 0% | 0% | -2% | 21 | 1% | 93*
COc1ccc(-c2cc(C(=O)N/N=C/c3ccc(OC)c(OC)c3)[nH]n2)cc1 | · | -20% | · | · | · | ·
Cc1ccc(-c2nc(N/N=C/c3cccnc3)c3ccccc3n2)cc1 | -1% | 7.9µM* | -2% | -1 | ? | ?
COC(CNC(=O)CCc1c(C)nc2c(c(C)nn2-c2ccc(C)cc2)c1C)OC | 8% | · | · | -21 | -4% | 82*
CCOC(=O)c1cnc(Nc2nc3ccccc3o2)nc1CSc1nnc(C)s1 | -2% | · | · | · | · | ·
CCOC(=O)[C@H]1[C@H]2COc3ccccc3[C@@H]2N2C(=O)c3cc(OC)ccc3NC(=O)[C@@]12C | 2% | · | · | 3 | · | ?
Cc1ccc(C(=O)Nc2ccccc2N2CCOCC2)c(C)c1 | · | -2% | · | · | · | ·
O=C(NCCc1ccc(O)c(O)c1)C1COc2ccccc2O1 (stereo not given) | -1% | · | · | -32 | 1% | 89*
Cc1ccsc1C(=O)Nc1ccc2c(c1)OCCO2 | 11%[46.1 µM] | 10µM* | 0% | 1 | 7% | 14
CCOC(=O)[C@H]1[C@H]2COc3ccc(Cl)cc3[C@@H]2N2C(=O)c3cc(F)ccc3NC(=O)[C@@]12C | -3% | · | · | -7 | · | ?
O=C(CNc1cccc(C(F)(F)F)c1)N/N=C/C1CCCCC1 | 0%[46.1 µM] | 3% | 2% | -30 | · | 97*
Nc1ccccc1N=Cc1ccc(-c2cccc(Cl)c2)o1 | 5% | -3% | -22% | 1 | · | 117*
Cc1ccc(-n2[nH]c(C)c(C=Nc3ccc4[nH]c(=O)[nH]c4c3)c2=O)cc1 | 0%[46.1 µM] | -13% | 1% | 9 | · | 0
CCCCc1cc2c(cn1)=C(OC(=O)c1ccco1)C(C)(OC(=O)CC)C(=O)C=2 (stereo not given) | · | -4%[7.66 µM] | -3%[13.1 µM] | · | · | ·
COc1ccc(NC(=O)CCCSc2nc(-c3ccco3)cc(C(F)(F)F)n2)cc1OC | 2%[46.1 µM] | -3% | 11% | -10 | 7% | 83*
COc1ccc(-c2cn3c4c(sc3n2)CCCC4)cc1 | -4% | -6% | -20% | -18 | -1% | 81*
O=C(N/C=N/O)C1=NOC(CNc2ncc(C(F)(F)F)cc2Cl)C1 (stereo not given) | -3% | 2% | 1% | -8 | -4% | ?
O=C(NCCC1=CCCCC1)c1ccc(Cl)c(S(=O)(=O)N2CCCCC2)c1 | -3% | · | · | -1 | 1% | ?
Cc1ccc(-n2nc(C(=O)N3CCOCC3)cc2-c2ccc(Cl)cc2)cc1 | -7% | 8% | 6% | 1 | 3% | 89*
CC(C)S | · | · | 10%[21.7 µM] | · | · | ·
COc1cccc(CNC(=S)Nc2cccc(Cl)c2C)c1 | · | · | · | -26 | 0% | 87*
Cc1ccc(C(=O)Nc2nc3ccc(S(C)(=O)=O)cc3s2)o1 | 0%[46.1 µM] | 13µM* | -1% | 12 | -11% | 11
O[C@@H](C1=C/C(=C\c2ccncc2)c2ccccc21)c1ccncc1 | · | 0%[7.66 µM] | · | · | · | ·
C#CCNC(=O)C1CCN(c2ccc(S(=O)(=O)N3CCOCC3)cc2Cl)CC1 | -3% | 2% | 1% | -11 | -26% | 82*
Cc1cc(NC(=O)CCCSc2nc(-c3ccco3)cc(C(F)(F)F)n2)no1 | -3% | 2% | 3% | 8 | -4% | -3
SMILES | TCR act | KinaseGlo FLuc | CBFb RUNX1 block | TRPV1 PAM | MBNL1-CUG inh | TRPV1 agonist
Cc1cc(C)c2nc(-c3ccccn3)cc(C(=O)NCc3ccco3)c2c1 | -3% | 0% | -3% | -19 | 12% | 27
N/C(=N\N=C\c1cccc(O)c1)c1nonc1N | 3% | 13µM* | 10% | -2 | ? | 1
O=C(O)c1ccc(-c2ccc3cc(C45CC6CC(CC(C6)C4)C5)c(O)cc3c2)cc1 | · | · | -21% | · | · | ·
COc1ccc(C(=O)N=c2sc3c(C)ccc(OC)c3n2C)cc1 | 3% | 13µM* | 6% | 4 | 1% | 2
COc1ccc2nc(/N=C/c3c(C)[nH]n(-c4ccc(C)cc4)c3=O)sc2c1 | 4%[46.1 µM] | 10µM* | -17% | -25 | 2% | -1
O=C(N/N=C/c1ccccc1OCC(=O)N1CCCC1)C(=O)Nc1ccccc1F | 4%[46.1 µM] | 8.9µM* | -5% | 8 | 7% | -1
Cc1nc(N2CCOCC2)c2c(C)c(C(=O)Nc3ccccc3C(F)(F)F)sc2n1 | -8% | -2% | 5% | -2 | 39% | 91*
O=C(Nc1ccc(C(=O)N2CCCC2)cc1)c1ccc2c(c1)OCO2 | · | 13µM* | 3% | -3 | 2% | 4
Cc1cc2nc(-c3cccnc3SCC(=O)NCc3ccco3)[nH]c2cc1C | · | 11µM* | -16% | 11 | 9% | -1
C[N+](C)(C)C(C1=CCCC1=O)c1ccccc1 (stereo not given) | · | -3%[7.66 µM] | · | · | · | ·
Cc1cc(C)c(C)c(S(=O)(=O)NCCC(=O)O)c1C | · | 0% | · | · | · | ·
COc1ccc(NC2CCCN(C(=O)CCOc3ccccc3)C2)cc1 (stereo not given) | 0% | · | · | -19 | 8% | 82*
COC(=O)/C=C\c1cc(O)ccc1O | · | -1% | 6%[21.7 µM] | · | · | ·
Cc1ccc(NC(=O)c2cc(S(=O)(=O)N3CCOCC3)cs2)cc1 | -3% | · | · | -9 | -8% | 81*
O=C(Nc1ccc(Br)cn1)c1ccc(Br)s1 | -2% | · | · | 11 | 131% | ?
CCOC(=O)c1sc(NC(=O)c2cc3ccccc3o2)nc1C | 3% | -4% | 1% | -9 | 46% | ?
O=C(c1cc(-c2ccc(Cl)cc2Cl)on1)N1CCOCC1 | · | -5% | 5% | -1 | 3% | 83*
O=S(=O)(O)c1ccc(NN(c2c(O)ccc3ccccc23)S(=O)(=O)O)cc1 | · | -14%[7.66 µM] | · | · | · | ·
CCN1/C(=C/C=C/c2oc3ccc(-c4ccccc4)cc3[n+]2CC)Oc2ccc(-c3ccccc3)cc21 | 1% | -6% | -1% | ? | 339% | 105*
O=C(NCCN1CCCCC1)c1ccc(-n2c(=O)c(=O)[nH]c3ccccc32)cc1 | · | 1% | · | · | · | ·

Screens deposited in PubChem BioAssay by National Center for Advancing Translational Sciences (NCATS).
